± gives the standard deviation of the averaged measurements. Over roughly 25,000 sequences, “ln(normalized median fluorescence intensity)” has its median near 8.6; the highest 2% begin near 10. This excerpt belongs to a sample that is enriched for the highest values.
System: PfAP2-EXP AP2 domain (GST-tagged)
Assay: gcPBM binding intensity (ln(normalized median fluorescence intensity)); higher = stronger DNA binding
Procedure, shortened: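 Binding intensity values are the highest Masliner-normalised natural-log median intensity among replicate spots of either probe orientation. The binding step lasted 1 h in 1× PBS with 1% milk, 0.2 mg/ml BSA, 0.5% salmon testes DNA and 0.03% Triton X-100, using GST-tagged P. falciparum DNA-binding domains expressed in E. coli on an Agilent 4 × 180k array of primer-extended double-stranded 36-bp intergenic genomic probes plus negative controls. Alexa488 anti-GST antibody and a 488 nm scan detected bound protein.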

Row | Sequence | gcPBM binding intensity (ln)
1 | GTCTATTCAAAAAAGTGTACGGACATATAAACATAC [XGTACX_site6516] | 9.04 ± 0.28
2 | GATATAAACGTATATGTACATATATATATATATATA [GTGCAC_negctrl_site186] | 10.2 ± 0.41
3 | CCTTACTTCTTATAAAGTACCCAATGATATACATTA [XGTACX_site1554] | 8.41 ± 0.31
4 | TTTTTTTTTTTTTATTGTACATACTTTTAAATATAT [XGTACX_site4303] | 8.55 ± 0.59
5 | ATTGTGGATATTCTTACACACAAATTTATATATAAA [CACACA_site2601] | 8.37 ± 0.49
6 | ATTTATTTTATTTTCACACACAAAAATAAATATCCG [CACACA_site2414] | 8.44 ± 0.44
7 | GGTATACGCAAGTATACACACATATATATATATATA [CACACA_site3240] | 10.1 ± 0.47
8 | ATATATATATATATATGTACATATGTTTGTTTCCGC [XGTACX_site5167] | 10.3 ± 0.21
9 | ATTAATTTTAATAAAGGTACACGTAGTTTTTTATTA [XGTACX_site7868] | 8.16 ± 0.34
10 | TATATATATATATATACACACATATATATATTTATA [CACACA_site627] | 10.3 ± 0.18
11 | GAATAAAAAATATATGTGCACATATAAACTTAAAAT [GTGCAC_site9554] | 8.9 ± 0.3
12 | AAGTAATACAACACGCACATATATATATATATATAT [GTGCAC_negctrl_site89] | 10.3 ± 0.3
13 | GATCTATATATCATTACACACTTGAATTACTTAAAA [CACACA_site21] | 8.49 ± 0.36
14 | TTAATATAGATATAACCACACACATACATCTAATTC [CACACA_site8519] | 8.65 ± 0.46
15 | TATATATATATTTATACACACACATATATTTATATA [CACACA_site8054] | 9.47 ± 0.071
16 | TATATATATAAATACACACACATATATATATATATA [CACACA_site4867] | 10.2 ± 0.25
17 | TAAATTAATAAACAAGTGCATATATATATATATATA | 10.2 ± 0.38
18 | TATATATATTTATGTACACACATATATACCTTTCAT [CACACA_site5479] | 8.74 ± 0.23
19 | AAAAAAAAAAAAAAAAAAAAAAAAAAAATTCTATAT [GTGCAC_negctrl_site468] | 9.28
20 | AACTTATTTAAATTCACACATATATAAAATACTTAT [CACACA_site4394] | 8.38 ± 0.42
21 | TATAAAAGGAAACACACACACATATATATATATATA [CACACA_site939] | 10.2 ± 0.4
22 | GGTATACTCAAGTATACACACATATATATATATATA [CACACA_site5746] | 10.2 ± 0.45
23 | AAGAAAAAAAAAAAAACACACATATATATATATATA [CACACA_site2027] | 10.2 ± 0.13

Row | Sequence | gcPBM binding intensity (ln)
24 | ATTTCTTCTTTTTTTGTGAAACTGGAATATATATAT [XGTACX_negctrl_site527] | 9.17 ± 0.057
25 | TTTATATAGAAACACACACACAAAAAAAAAAAAAAA [CACACA_site2646] | 8.24 ± 0.52
26 | ATTATATTTCAATTATGTACATATAAAATGAATAAA [XGTACX_site4204] | 8.43 ± 0.38
27 | GTGTAGTTAAAAAAAAGTACAGATTTTTTTTTTTTT [XGTACX_site849] | 8.43 ± 0.092
28 | AAAGGATACAGACACACACACACATATATATATATA [CACACA_site906] | 10.1 ± 0.4
29 | GAAGGAATATACAATTGTACTTGGCAAAAAAAAAAA [XGTACX_site1884] | 8.74 ± 0.67
30 | TACAAATATATATGCACACACATATATGTATATGTG [CACACA_site3075] | 8.65 ± 0.26
31 | TATAAGTTTATATATACACACATATATATATATATA [CACACA_site3274] | 10.2 ± 0.34
32 | AAAAATAAGATATATACACACATATAAATATAAATA [CACACA_site7396] | 8.51 ± 0.38
33 | AACAAATACAGACACACACACACACTAATAAAAAAA [CACACA_site8067] | 8.66 ± 0.52
34 | CGCATACACGGACACACACACACATATATATATATA [CACACA_site4520] | 10.1 ± 0.34
35 | TCATAACAACTTTGTGTGCACATAAAACATGTATAT | 8.94 ± 0.3
36 | ATAAAATTATATTTTGCATGCAGGCCTTTTTCTTAA [TGCATGCA_site1030] | 9.94 ± 0.14
37 | ATATATATATATATATGTACTGAATAAAGAACAAAA [XGTACX_site5400] | 10.1 ± 0.42
38 | CATACATACATACATACATGCATACATACATACATA [TGCATGCA_site218] | 9.3 ± 0.26
39 | TGCTTTTATTTCTTCACACATATGTAAAAAAAAGAA [CACACA_site5906] | 8.76 ± 0.42
40 | AAAAAAATCACATAAAATACTTTATTTTATATTATA [GTGCAC_negctrl_site372] | 7.89 ± 0.36
41 | ATATATATATATATATGTACATATTTTAATAATTAA [XGTACX_site8549] | 10.2 ± 0.23
42 | TTCATATTTCATATATGTACTTATGTTCAATATAGT [XGTACX_site3811] | 8.31 ± 0.3
43 | TATAATAATAATTATACATGCATGAATATTTATATG [TGCATGCA_site811] | 8.86 ± 0.16
44 | GGATTTATTATATATACACACATACAGATATATATA [CACACA_site5222] | 8.48 ± 0.3
45 | GTTATACATTTGAAAAGTACTCATGATTTTTTTTTT [XGTACX_site8177] | 8.75 ± 0.45
46 | TTTAAGATTTTGTAATGTACATATATACATATATAT [XGTACX_site399] | 8.45 ± 0.33

Row | Sequence | gcPBM binding intensity (ln)
47 | TTTTTATAACATAAAAGTACATATTTTTAATTTAAT [XGTACX_site4394] | 8.05 ± 0.4
48 | TATATATAAAACATATGTACATATATATATATATAT [XGTACX_site419] | 10.2 ± 0.24
49 | ATAATAATAGTAATATGTACATATATATATATATAT [XGTACX_site7437] | 10.2 ± 0.53
50 | ATATGTGTTAAAAATGCACACAAAAAAATATACATA [CACACA_site7988] | 8.69 ± 0.49
51 | TATACATATTTCTATTGTACATAAACTAAATCTTCA [XGTACX_site28] | 8.27 ± 0.49
52 | TATATATATTATATATGTACATATTATATATATATA [XGTACX_site7300] | 9.46 ± 0.17
53 | TGAAGAATATTTTTCACACATATATATATATATATA [CACACA_site6080] | 10.2 ± 0.38
54 | TTTTTAAAAATAACAGAAAAGAATTACAGATTTTTT [XGTACX_negctrl_site472] | 8.34 ± 0.41
55 | TGTATTATATATGTGTGTACATATTTTTTTTTTTTT [XGTACX_site3351] | 8.47 ± 0.34
56 | GTTTGATAACACCTACAAACTCTTTTTTTTTTTTTT [CACACA_negctrl_site1134] | 8.41 ± 0.53
57 | TTGTATCCTTAATGCATGCACCAAATAACAAAAGTA | 10.2 ± 0.38
58 | TTTTTTTTTAAAACATAATAAAAAATAAAACAACCT [GTGCAC_negctrl_site92] | 8.77 ± 0.28
59 | GCATATATCAAATATCGTACATTTTTTAAATTAAAA [XGTACX_site3994] | 8.42 ± 0.47
60 | ATATTTTTAGATTCAGAAAAAAGATTCAACTTACTC [CACACA_negctrl_site1357] | 8.25 ± 0.45
61 | AAAAATAAAAGGTGTGCACACAAAAATATATATATA [CACACA_site8507] | 9.74
62 | TCGTCACTTTAATATTGTACATATATATATATATAT [XGTACX_site8046] | 10.3 ± 0.13
63 | TTTTTTGCTAAAAAGAGTACTAATAAAAAATTTATT [XGTACX_site5235] | 8.34 ± 0.34
64 | TTTTATTAATATTGCATGCACACTATATAATAATTG [CACACA_site1049] | 10.02 ± 0.064
65 | CATATTATATTCTGCTTACACACATATATATATATA [CACACA_site3059] | 10.1 ± 0.42
66 | CATGTATTTTATATTACACACTAATATTATAGATAT [CACACA_site6819] | 8.27 ± 0.28
67 | TGTACAAATATGTACACACACACATATATATATATA [CACACA_site584] | 9.95 ± 0.31
68 | TTAAGATCCTAAAAAACACACAATTGTGAATAATAA [CACACA_site3872] | 8.69 ± 0.53
69 | TATATATTATAAAAGAGTACAGAAAGAAAAAAAAAT [XGTACX_site8305] | 9.12 ± 0.59

Row | Sequence | gcPBM binding intensity (ln)
70 | CACACCCACCAACACACACACACACCCACCCATATA [CACACA_site366] | 8.61 ± 0.57
71 | TACATACATAAACACACACACACATATATATATATA [CACACA_site8953] | 10.1 ± 0.35
72 | TTCAAAATAAAAAATTCACACACATATATATATATA [CACACA_site8653] | 10 ± 0.45
73 | ATATATATTATAATCTGTACATAAATATATAATAAA [XGTACX_site5425] | 8.39 ± 0.33
74 | ATAATTAATGATGTATGTACGGAATTTATATATTTG [XGTACX_site5685] | 8.4 ± 0.33
75 | AAAAAAAAAAAACACACACACATATATATATATATA [CACACA_site732] | 10.2 ± 0.38
76 | TATATTAAGAAACACACACACATATATATATATATA [CACACA_site1609] | 10.2 ± 0.3
77 | TATATAAACCCGTACACACACATATATGTATATATA [CACACA_site3507] | 8.91 ± 0.25
78 | AAGTTTTTTTCTTTTTTTCTCTCTTTTTTTTTTTTT [XGTACX_negctrl_site613] | 8.19 ± 0.51
79 | AATTATAAAAAAAAAAAAAAAAAAAAAAACTAAATG [CACACA_negctrl_site1379] | 8.11 ± 0.47
80 | AAATCAAACTTTGGTGTGCACAAATATATACATATA [GTGCAC_site9986] | 9.1 ± 0.29
81 | AAAATTGTTATTTTATGTACTTATATTTATTTATTT [XGTACX_site3478] | 8.53 ± 0.27
82 | TTCTATATATTTGGAAGTACATTATATTTATTTTTT [XGTACX_site3172] | 8.44 ± 0.33
83 | TATATATACATACATACACACATATATATATATATT [CACACA_site4110] | 8.71 ± 0.4
84 | TAAAAAGGAAAACACACACACACATATATATATATA [CACACA_site3588] | 10.2 ± 0.16
85 | TAATAAATAGGACACACACACATATATATATATTAT [CACACA_site4891] | 8.87 ± 0.52
86 | TTCAAAAGATATATCGTGCACATATATATGATGAAA | 9.35 ± 0.62
87 | TGGTAAATTTACCGTTGTACATTCATTTATAACATT [XGTACX_site8910] | 8.68 ± 0.42
88 | TGAAGGATATATTCCGTGCACATATAAATATATACA | 8.735 ± 0.007
89 | GAATATTAAACAAACACACACACATATATATATATA [CACACA_site3382] | 10.1 ± 0.32

Reference: the supplement of paper PMC11417369
